In the library only some 13% were active in any assay of this set; here they are far more common.
HCMV inh = qHTS Assay for inhibitors of the human cytomegalovirus (HCMV) | HFF cells, HCMV-luciferase reporter, 72 h; active compounds read low | activity change, negative = inhibition, % at 57.5 µM | hit rate 4.5% among 410,000 | AID 1259415, 2018; in the data active = activity change below about -60%; inconclusive = no clear call, values can overlap the other calls; inactive = above about -39%
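Luciferase read-out from HCMV-luciferase-infected HFFs (MOI 1 PFU/cell) 72 h post infection at 37C; compounds added after 16 h cell attachment; activity normalized between buffer-only basal and Salinomycin (10uM) inhibitor controls.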
HCV inh = qHTS Assay for Inhibitors of Hepatitis C Virus (HCV) | AID 651820, 2012 | Potency, µM (highest dose often 41.8 µM), most hits filed as inhibitors | hit rate 3.4% among 340,000 | Huh7.5.1 HCVcc-Cre infection, luciferase reporter, 44 h
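HCVcc-Cre virus at an moi near 0.5 was added right after compound to cells cultured 4 h from seeding (1,000 cells/well). Luciferase activity was determined 44 h later, 15 min after substrate addition at RT.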
Pf growth 96h = Primary qHTS for delayed death inhibitors of the malarial parasite plastid, 96 hour incubation; Potency, µM (series often up to 28.7 µM), hits mostly inhibitors; hit rate 6.9% among 320,000; P. falciparum luciferase reporter growth, 96 h; AID 504834, 2011
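Plates of compound plus infected erythrocytes (2% hematocrit, 0.05% parasitemia final) incubate 96 hours, 37 C, 5% CO2. Detection reagent added; reduced luminescence from the parasites' luciferase reporter flags inhibition.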
Pf growth 48h = Primary qHTS for delayed death inhibitors of the malarial parasite plastid, 48 hour incubation. Potency, µM (top dose mostly 28.7 µM), actives largely listed as inhibitors. AID 504832, 2011. hit rate 5.9% among 310,000. P. falciparum luciferase growth in erythrocytes, 48 h
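Growth was read as firefly luciferase luminescence after a 48 h, 37 C, 5% CO2 exposure of compounds to reporter-bearing P. falciparum cultures (0.1% parasitemia, 2% hematocrit final) in Albumax-supplemented RPMI 1640.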
Of the large screens only hits and unclear results are named; the others gave an inactive call; ! = a repeat was not active. Unless noted, calls follow the shape of the dose curve; as a rule, active = well fitted inhibition curve with a large enough effect; inconclusive = small, poorly fitted or top-dose-only effect, or another doubt; inactive = no such curve, though single readings can be large or run the other way.

COc1ccccc1-n1c2nc3ccccc3nc2c2c(=O)n(-c3cc(C)cc(C)c3)cnc21	HCMV inh -69, HCV inh inconclusive, Pf growth 96h inconclusive, Pf growth 48h 13µM
Cc1cc(C)c(S(=O)(=O)N2CCN(C(=O)CC(C)n3nc(C)nc3C)CC2)c(C)c1 (centres undefined)	HCMV inh -74 (no result: HCV inh, Pf growth 96h, Pf growth 48h)
COc1ccc2c(c1OC)CN1CCc3cc4c(cc3[C@@H]1[C@@H]2O)OCO4	Pf growth 96h 9.3µM, Pf growth 48h inconclusive (no result: HCMV inh)
O=C(O)CSCC(=O)Nc1ccc(Cl)cc1C(F)(F)F	none
O=C(Nc1ccc(Oc2ccccc2)nc1)C1CCN(Cc2ccco2)CC1	HCV inh inconclusive
COc1ccccc1-n1c(-c2ccccc2)c[n+]2c1CCc1ccccc1-2	HCMV inh -100, HCV inh 4µM, Pf growth 96h inconclusive, Pf growth 48h inconclusive
NNc1nc(N)c2c(n1)-c1ccccc1CC21CCCC1	HCMV inh inconclusive, Pf growth 96h 1.7µM, Pf growth 48h 10µM
Cc1ccc(S(=O)(=O)CC(=O)N2CCN(c3ccc(F)cc3)CC2)cc1	HCMV inh inconclusive, Pf growth 96h inconclusive
COc1cc2c(cc1OC)C1Cc3ccc(OC)c(OC)c3CN1CC2 (centres undefined)	HCV inh inconclusive, Pf growth 96h inconclusive, Pf growth 48h 1.3µM
CC(=O)N1CCc2cc(S(=O)(=O)CCC(=O)NCc3ccc(F)cc3)ccc21	HCMV inh -61
COc1cc(Cc2nc3ccccc3n2C(C)c2nc3ccccc3[nH]2)cc(OC)c1 (centres undefined)	none (no result: HCV inh, Pf growth 96h, Pf growth 48h)
COc1ccc(NC(=O)c2cccc3c(=O)c4c([nH]c23)CCCC4)cc1	none (no result: HCV inh, Pf growth 96h, Pf growth 48h)
C=CCc1c(C)[nH]c2ccc(C)cc2c1=O	Pf growth 48h 1.5µM (no result: Pf growth 96h)
CSCCC(NS(=O)(=O)c1ccc2c(c1)oc(=O)n2C)C(=O)NCCc1ccc(C)cc1 (centres undefined)	none (no result: HCV inh, Pf growth 96h, Pf growth 48h)
COc1cc(C(C[N+](=O)[O-])c2c(C)cc3ccccn23)ccc1O (centres undefined)	HCMV inh -64, HCV inh inconclusive, Pf growth 96h inconclusive, Pf growth 48h inconclusive
COc1ccc2c(c1OC)C(=O)O[C@H]2[C@@H]1c2cc3c(cc2CCN1C)OCO3	HCMV inh inconclusive, Pf growth 96h 15µM!
CCC(C)(C)n1nnnc1C(C(C)C)N(Cc1ccco1)Cc1cc2cc3c(cc2[nH]c1=O)OCO3 (centres undefined)	HCV inh 22µM, Pf growth 96h inconclusive, Pf growth 48h inconclusive
CC(=O)N1c2ccc(S(=O)(=O)N3CCC(C(=O)Nc4ccc(F)cc4)CC3)cc2CC1C (centres undefined)	HCMV inh inconclusive, HCV inh 11µM, Pf growth 96h inconclusive, Pf growth 48h inconclusive
O=C(O)C1C2C=CC(O2)C1C(=O)Nc1cccc(C(F)(F)F)c1 (centres undefined)	Pf growth 96h 10µM
COc1ccccc1C(CC(=O)Nc1ccccc1C)c1ccc(OC(C)C)cc1 (centres undefined)	HCV inh inconclusive, Pf growth 96h inconclusive, Pf growth 48h 15µM
CN(C)c1cccc2c1c(NC(=O)Nc1ccc(F)cc1F)nn2C	HCMV inh -63, HCV inh inconclusive, Pf growth 96h inconclusive
CCOC(=O)Cc1nnc(Nc2ccc(C)cc2)c2ccccc12	HCV inh inconclusive, Pf growth 96h 10.4µM
CCN1CCc2nc(NC(=O)CC(c3ccccc3)c3ccccc3)sc2C1	HCV inh inconclusive, Pf growth 96h 10.4µM, Pf growth 48h 5.86µM
CC(=O)Nc1ccc(NC(=O)c2cc(-c3ccc4c(c3)OCCO4)on2)cc1	none (no result: HCV inh, Pf growth 96h, Pf growth 48h)
Cc1cc(C)cc(N(CC(=O)NC(C)(C)C)C(=O)CCC(=O)Nc2ccccn2)c1	Pf growth 96h 10µM
CCc1ccc2[nH]c(=O)c(CN(Cc3ccc(OC)cc3)Cc3nnnn3CCOC)cc2c1	Pf growth 96h inconclusive, Pf growth 48h 1.9µM
Cc1ccc(NC(=O)C(=O)NCC(c2ccc3c(c2)OCO3)N2CCN(c3ccccc3)CC2)cc1 (centres undefined)	none (no result: HCV inh, Pf growth 96h, Pf growth 48h)
COc1cc2c(cc1NC(=O)c1ccncc1)oc1ccccc12	HCV inh inconclusive (no result: HCMV inh, Pf growth 48h)
COc1ccc2oc(=O)cc(CN3CCN(Cc4ccc(OC)c(OC)c4OC)CC3)c2c1	HCV inh 3.5µM, Pf growth 48h inconclusive
O=C1CC(c2ccc3c(c2)OCCO3)Oc2ccccc21 (centres undefined)	none
CN1CCN(c2ccc(Cl)cc2NC(=O)CN2C(=O)NC(C)(c3ccccc3)C2=O)CC1 (centres undefined)	HCV inh inconclusive, Pf growth 96h inconclusive, Pf growth 48h 2.9µM
CCOC(=O)c1nn(-c2cccc(OC)c2)c2nc(Nc3ccccc3)cc(=O)n12	HCV inh 11µM, Pf growth 96h inconclusive
NC1=NC(=Nc2ccc(Br)cc2)c2ccccc21	HCMV inh -61, HCV inh inconclusive
O=C(Nc1ccc(Oc2ccccc2)nc1)C1CCN(Cc2cccc(F)c2)CC1	HCMV inh -69, Pf growth 48h inconclusive (no result: HCV inh)
N#CC1CN(Cc2ccccc2)CN(Cc2ccccc2)C1	HCMV inh -63, Pf growth 96h inconclusive
COc1ccc(OCCSc2nc(-c3ccccc3)cc(=O)[nH]2)cc1	HCMV inh inconclusive, Pf growth 96h inconclusive
COc1ccc(C2CCCN2C(=S)Nc2cccc(C)c2C)cc1OC (centres undefined)	Pf growth 96h inconclusive, Pf growth 48h 12µM
CCN(C(=O)CSc1nc2ccccc2nc1Cc1ccc(F)cc1)c1cccc(C)c1	none (no result: HCV inh, Pf growth 96h, Pf growth 48h)
Cc1ccc(CNC(=O)Cn2ncc3c([nH]c4ccc(C)cc43)c2=O)cc1	none (no result: HCV inh, Pf growth 96h, Pf growth 48h)
Cc1ccccc1Cn1ccn(-c2ccc(F)c(F)c2)c(=O)c1=O	none (no result: HCV inh, Pf growth 96h, Pf growth 48h)
CC1CCc2nc(NC(=O)C3COc4ccccc4O3)sc2C1 (centres undefined)	HCMV inh -76, HCV inh inconclusive
COc1ccc(CNC(=O)CCn2cccn2)cc1	none (no result: HCV inh, Pf growth 96h, Pf growth 48h)
Cc1cccc(Cc2nnc(CCC(=O)N(C)C3CCOC3)o2)c1 (centres undefined)	HCMV inh -70, Pf growth 96h inconclusive
Cc1cnccc1CN(C)Cc1nc(Cc2ccccc2Cl)no1	HCMV inh -61, HCV inh inconclusive, Pf growth 48h 9.3µM
OC(CC#CCN1CCCCCC1)(c1ccccc1)C1CCCC1 (centres undefined)	Pf growth 96h 2.9µM, Pf growth 48h inconclusive
COC(=O)/C(=C\c1cc(OC)c(OC)c(OC)c1)c1nc2ccccc2[nH]1	HCMV inh -98.2, HCV inh inconclusive, Pf growth 48h inconclusive
CC(C)(O)C#Cc1ccc(C(=O)NCc2cccs2)s1	Pf growth 96h 9.28µM
COc1ccccc1NC(=S)N(Cc1ccco1)Cc1cc2cccc(C)c2[nH]c1=O	HCV inh inconclusive, Pf growth 48h inconclusive
COC(=O)c1[nH]c2cc(OC)ccc2c1NC(=O)CCN1CCN(c2ccccc2)CC1	none (no result: Pf growth 96h)
CCOC(=O)CSc1nc2sc3c(c2c(=O)n1Cc1ccccc1)CC(C)CC3 (centres undefined)	none (no result: HCV inh, Pf growth 96h, Pf growth 48h)
FC(F)(F)c1cccc(-c2cc3c(Nc4ccncc4)nccc3[nH]2)c1	none (no result: HCV inh, Pf growth 96h, Pf growth 48h)
Fc1ccc2c(c1)c1n[nH]c(=S)nc1n2CCc1ccccc1	HCMV inh inconclusive, Pf growth 48h inconclusive
COc1ccccc1-n1cnc2c(c1=O)c1nc3ccccc3nc1n2-c1ccc(C)cc1	HCMV inh -87, HCV inh inconclusive, Pf growth 96h inconclusive
CCNc1nc(NCC)nc(Oc2ccc(OCC)nn2)n1	none
O=C(NCC(c1cccnc1)N1CCN(c2ccc(F)cc2)CC1)OCc1ccccc1 (centres undefined)	none (no result: Pf growth 48h)
